Assay in all cases: NCI-60 one-dose screen, 48 h (100 = growth as untreated, 0 = no growth, -100 = all killed)
The test system of one assay is HCT-15 colon. The note with it: 10 µM.
In a further assay the test system is HT29 colon. As to conditions: 10 µM.
Another assay concerns SNB-75 CNS. As to conditions: 10 µM.
A further assay has as its system U251 CNS. The note with it: 10 µM.
Another assay deals with PC-3 prostate. As to conditions: 10 µM.
The test system of a further assay is SK-MEL-5 melanoma. As to conditions: 10 µM.
For the next assay, the system named is UACC-62 melanoma. The note with it: 10 µM unless noted.
The subject of the next assay is LOX IMVI melanoma. As to conditions: 10 µM.
A further assay relates to SK-MEL-28 melanoma. As to conditions: 10 µM.
Another assay deals with SNB-19 CNS. The note with it: 10 µM.

Growth data for 17 compounds are collected here from PubChem BioAssay (NCI).

About 83,000 compounds went through this panel and 20% of them were active in at least one assay; those are over-represented in the sample as a whole.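 For each line, cells grew in 96-well plates with the test compound present at a single concentration for 48 hours.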 A number with no mark means an inactive call. The source made the active and inactive calls. The calls were made as follows: active = growth percent below 10; inactive = the rest.

Turning to `Cc1cc2nc(CC(=O)c3cccc([N+](=O)[O-])c3)c(=O)[nH]c2cc1C`, the growth with HCT-15 colon was 77%; in the assay on HT29 colon it was 68.2%; in the assay on SNB-75 CNS, 96.1%; in the assay on U251 CNS it was 95.1%; in the assay with PC-3 prostate, 68%; with SK-MEL-5 melanoma, 97.9%. In addition, the growth in the assay with UACC-62 melanoma was 65%; with LOX IMVI melanoma, 72.8%; in the assay on SK-MEL-28 melanoma it was 97.7%.
For the compound `O=C(CC(=O)c1ccccc1O)c1ccccc1`, the growth was 74.4% in the assay on HCT-15 colon; 87.8% with HT29 colon; 86.9% in the assay with SNB-19 CNS; 63.3% in the assay on U251 CNS; 92.6% in the assay on PC-3 prostate; 77.6% in the assay on SK-MEL-5 melanoma. The growth in the assay on UACC-62 melanoma is 91%; in the assay on LOX IMVI melanoma, 76.9%; in the assay on SK-MEL-28 melanoma, 99.3%.
With `CN(C)C(C)(C)CC(C)(C)C`, the growth in the assay on HCT-15 colon was 100%; in the assay on HT29 colon, 119%; in the assay on SNB-19 CNS, 105%; in the assay on U251 CNS, 107%; in the assay with SK-MEL-5 melanoma, 105%; with UACC-62 melanoma, 105%. Further, the growth in the assay on LOX IMVI melanoma was 100%; in the assay on SK-MEL-28 melanoma it was 109%.
For `CCOc1ccc(/C=N/N=C(N)N)cc1OCC`, the growth is 97.6% with HCT-15 colon; 89.5% in the assay on HT29 colon; 97.6% with SNB-19 CNS; 103% with U251 CNS; 94.1% with PC-3 prostate; 98.5% in the assay on SK-MEL-5 melanoma. For the same compound, the results for the growth in the assay with UACC-62 melanoma, in the assay on LOX IMVI melanoma and in the assay on SK-MEL-28 melanoma were 93.1%, 101% and 92.4%, respectively.
As to `COc1ccc(C2(O)CCCCC2)cc1`, the growth with HCT-15 colon was 112%; in the assay on HT29 colon, 106%; in the assay with SNB-19 CNS, 102%; with U251 CNS it was 100%; with PC-3 prostate, 89.7%; in the assay on SK-MEL-5 melanoma, 98.6%. The figures for the growth in the assay on UACC-62 melanoma, in the assay on LOX IMVI melanoma and with SK-MEL-28 melanoma were 94.7%, 96.1% and 120%, respectively.
Regarding `c1ncc2[nH]cnc2n1`, the growth is 87.2% in the assay with HCT-15 colon; 92.3% with HT29 colon; 102% with SNB-19 CNS; 103% with U251 CNS; 86.3% in the assay with PC-3 prostate; 97.1% in the assay with SK-MEL-5 melanoma. For the same compound, the growth in the assay on UACC-62 melanoma was 91.9%; in the assay on LOX IMVI melanoma it was 103%; in the assay with SK-MEL-28 melanoma, 100%.
In the case of `O=C(O)c1cc([N+](=O)[O-])ccc1Cl`, the growth is 100% in the assay on HCT-15 colon; 84.3% in the assay with HT29 colon; 99.4% in the assay with SNB-19 CNS; 106% in the assay with U251 CNS; 88.8% in the assay with PC-3 prostate; 100% in the assay with SK-MEL-5 melanoma. In addition, the growth in the assay on UACC-62 melanoma is 95.6%; with LOX IMVI melanoma, 99.5%.
As to `COc1ccc(NC(=O)CCl)cc1`, the growth is 72.3% with HCT-15 colon; 67.3% with HT29 colon; 104% in the assay on SNB-19 CNS; 6.32% (active) with U251 CNS; 74.6% in the assay on PC-3 prostate; 65.3% in the assay with SK-MEL-5 melanoma. The growth in the assay with UACC-62 melanoma was 83.1%; with SK-MEL-28 melanoma, 97.2%.
Consider `C#C[C@H]1CCCCCC1O` (stereo partly drawn), for which the growth with HCT-15 colon is 114%; in the assay on HT29 colon, 107%; in the assay on SNB-19 CNS it was 106%; with U251 CNS it was 99.7%; with PC-3 prostate, 90.1%; with SK-MEL-5 melanoma, 98.1%. Besides, the growth was 100% in the assay with UACC-62 melanoma, 97% in the assay on LOX IMVI melanoma and 122% with SK-MEL-28 melanoma.
Take `CCN(CC)CCNc1ccc(CO)c2sc3ccccc3c(=O)c12`: the growth was 27.2% in the assay on HCT-15 colon; 18.1% in the assay on HT29 colon; 43.2% with SNB-19 CNS; 32.4% in the assay with U251 CNS; 46.1% in the assay with PC-3 prostate; 30.6% in the assay on UACC-62 melanoma. Further, in the assay with LOX IMVI melanoma, the growth is 28%.
For the compound `CCOC(=O)C(=O)C=P(c1ccccc1)(c1ccccc1)c1ccccc1`, the growth in the assay with HCT-15 colon is 102%; in the assay with HT29 colon it was 106%; with SNB-19 CNS it was 109%; in the assay on U251 CNS, 107%; in the assay with PC-3 prostate it was 96.4%; with SK-MEL-5 melanoma, 102%. Besides, the growth with UACC-62 melanoma is 107%; in the assay on LOX IMVI melanoma it was 92.8%; in the assay with SK-MEL-28 melanoma it was 110%.
As for `Cc1cc(N)ccc1-c1ccc(N)cc1C`, the growth in the assay with HCT-15 colon is 97.6%; in the assay with HT29 colon, 102%; in the assay on SNB-19 CNS, 107%; in the assay on U251 CNS, 110%; in the assay on PC-3 prostate, 73.8%; with SK-MEL-5 melanoma, 99.7%. The values for the growth with UACC-62 melanoma, in the assay with LOX IMVI melanoma and in the assay on SK-MEL-28 melanoma were 104%, 88.2% and 104%, respectively.
Regarding `NC(=O)N/N=C\c1ccco1`, the growth in the assay with HCT-15 colon was 107%; in the assay with HT29 colon it was 103%; in the assay on SNB-19 CNS, 102%; in the assay with U251 CNS, 101%; with PC-3 prostate, 104%; in the assay on SK-MEL-5 melanoma it was 107%. Moreover, the growth is 103% in the assay on UACC-62 melanoma, 102% in the assay on LOX IMVI melanoma and 116% in the assay on SK-MEL-28 melanoma.
`CCC(O)CC(CC)CO` (stereo not drawn): the growth in the assay on HCT-15 colon is 104%; in the assay on HT29 colon, 113%; with SNB-19 CNS it was 114%; in the assay with U251 CNS, 111%; with PC-3 prostate it was 101%; in the assay on SK-MEL-5 melanoma, 106%. In addition, the figures for the growth with UACC-62 melanoma, with LOX IMVI melanoma and in the assay on SK-MEL-28 melanoma were 112%, 103% and 101%, respectively.
Consider `CC1CCCC(CC(N)=O)CC1` (stereo not drawn), for which the growth in the assay with HCT-15 colon was 107%; with HT29 colon, 85%; in the assay with SNB-19 CNS, 110%; in the assay on U251 CNS, 99.7%; in the assay on PC-3 prostate, 78.8%; with SK-MEL-5 melanoma it was 103%. Further, the growth in the assay on UACC-62 melanoma was 104%; in the assay with LOX IMVI melanoma, 101%; with SK-MEL-28 melanoma, 119%.
With `FC(F)(F)c1ccc2c(c1)N(CCCN1CCN(C3CC3)CC1)c1ccccc1S2`, the growth in the assay on HCT-15 colon is 68.7%; in the assay on HT29 colon it was 36.1%; with SNB-19 CNS, 43%; in the assay with U251 CNS, 25.8%; in the assay with PC-3 prostate, 48.5%; in the assay on SK-MEL-5 melanoma, 81%. The growth was 54% in the assay with UACC-62 melanoma, 37.6% in the assay with LOX IMVI melanoma and 93.8% in the assay on SK-MEL-28 melanoma.
For `Cc1cc(=O)cc(C)n1-c1ccccc1`, the growth in the assay on HCT-15 colon was 104%; in the assay with HT29 colon, 101%; in the assay with SNB-19 CNS it was 99.8%; with U251 CNS, 101%; in the assay on PC-3 prostate, 93.6%; in the assay on SK-MEL-5 melanoma, 106%. For the same compound, the growth with UACC-62 melanoma was 99%; in the assay with LOX IMVI melanoma it was 98.9%; with SK-MEL-28 melanoma, 104%.
